Results filed as inconclusive are left out. A number with no mark means an inactive call. Active and inactive are the calls of the source. Calls follow the shape of the dose curve; as a rule, active = well fitted inhibition curve with a large enough effect; inconclusive = small, poorly fitted or top-dose-only effect; inactive = flat fitted curve, though single readings scatter. *1 amine or outer side, *2 acyl side, *3 side chain or, on linkers, in order; H or OH if unused. Where a SMILES comes first, the peptide text is derived from it. [ ]: non-standard residue; d: D form. X13 = O=C(C(CC(O)CO)O[*:1])[*:2]; NMeV = CN[CH](C(=O)O)C(C)C; NMeA = CN[CH](C)C(=O)O; βAla = NCCC(=O)O

One test relates to CRL-7250. The experiment in a line: Cytotoxic Profiling of Annotated Libraries Using Quantitative High-Throughput Screening (AID 1296008). Also: potency is read from the fitted curve at half-maximal effect. As to max response: % is scaled to controls: 0 for no effect and ±100 for the full control effect. Particulars: Five cell lines viability, CellTiter-Glo ATP luminescence, 48-72 h; max response: hits give low values. A digest of the protocol: (§1)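 Compounds were pin-transferred onto cells and incubated 48 or 72 hr at 37 degree Celsius, 95% humidity. CellTiter-Glo was added, plates sat 10 min at room temperature, then ATP-coupled luminescence was imaged as the viability read-out.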
Background: Cellular ATP, detected with luciferase, serves as a proxy for viable cell number.

For the next test, the system named is HEK293. The test is described as above. Particulars: Five cell lines viability, CellTiter-Glo ATP luminescence, 48-72 h; max response: hits give low values. A digest of the protocol:
as §1

Test [1] has as its system HaCat. The test is described as above. Particulars: Five cell lines viability, CellTiter-Glo ATP luminescence, 48-72 h; max response: hits give low values. A digest of the protocol:
as §1

A further test relates to KB-3-1. The description is as above. To be noted: Five cell lines viability, CellTiter-Glo ATP luminescence, 48-72 h; max response: hits give low values. A digest of the protocol: as §1
Test [2] has as its system NIH3T3. The description is as above. Particulars: Five cell lines viability, CellTiter-Glo ATP luminescence, 48-72 h; max response: hits give low values. A digest of the protocol: as §1
The subject of test [3] is HACAT. In words: qHTS assay to identify novel small-molecules to repurpose for Merkel cell carcinoma treatment (AID 1296009). Particulars: MCC and control cell lines, CellTiter-Glo viability, 72 h; at 44.8 µM (top of the series) unless noted. A digest of the protocol:
(§2)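 Cells exposed to NPC (8-point) and MIPE (11-point) compound dilutions for 72 hr at 37 degree celsius; viability read by CellTiter-Glo luminescence, normalized to no-cell and DMSO in-plate controls.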
Background: Quantitative high-throughput screening tests each substance at several concentrations.

Test [4] concerns NIH3T3. Described as above. Particulars: MCC and control cell lines, CellTiter-Glo viability, 72 h; at 44.8 µM (top of the series) unless noted. A digest of the protocol:
as §2
Also: nearly all actives have a fitted effect of over 60% in size.

For `OC[C@@]1(O)CO[C@@H](OC[C@H]2O[C@@H](Oc3ccccc3)[C@H](O)[C@@H](O)[C@@H]2O)[C@@H]1O`, the molecule was classed as inactive in the test on CRL-7250, in the test with HaCat [1], in the test on NIH3T3 [2], in the test on HACAT [3] and in the test on NIH3T3 [4]. The values for the max response in the test with HEK293 and in the test with KB-3-1 were -6.8% and 0.107%, respectively.

Turning to `CCN1CCN(C(=O)N[C@@H](C(=O)N[C@@H]2C(=O)N3[C@@H]2SC(C)(C)[C@@H]3C(=O)O)c2ccccc2)C(=O)C1=O`, the max response in the test with CRL-7250 is -7%; in the test on HEK293, -6.17%. Besides, the molecule was classed as inactive with HaCat [1], with KB-3-1, in the test on NIH3T3 [2], in the test with HACAT [3] and with NIH3T3 [4].

As to `COc1cc(Nc2nc3ccccc3nc2NS(=O)(=O)c2cccc(NC(=O)c3ccc(C)c(OC)c3)c2)cc(OC)c1`, the max response was -4.07% in the test on CRL-7250, -14.5% with HEK293 and -12.1% in the test with KB-3-1. Also, the outcome with HaCat [1], with NIH3T3 [2], with HACAT [3] and in the test on NIH3T3 [4] was inactive.

On to `CC1(C)CC[C@]2(C(=O)O)CC[C@]3(C)C(=CCC4[C@@]5(C)CC[C@H](O[C@@H]6O[C@H](C(=O)O)[C@@H](O)[C@H](O[C@@H]7O[C@H](CO)[C@H](O)[C@H](O)[C@H]7O)[C@H]6O[C@@H]6O[C@H](CO)[C@@H](O)[C@H](O)[C@H]6O)C(C)(C)C5CC[C@]43C)[C@@H]2C1` (some centres undefined), for which the max response is 3.2% in the test with CRL-7250 and -6.56% in the test with HEK293. The call in the test on HaCat [1], in the test on KB-3-1 and in the test with NIH3T3 [2] was inactive. Further, the outcome in the test with HACAT [3] and in the test on NIH3T3 [4] was “inactive [at 4.96 µM]” throughout.

In the case of `C[C@@H]1O[C@@H](OC(=O)Cc2ccccc2)[C@H](O)[C@H](O)[C@H]1O`, the max response in the test with CRL-7250 is 2.73%; in the test on HEK293, -2.15%; in the test with KB-3-1, 6.7%. The outcome with HaCat [1], in the test on NIH3T3 [2], with HACAT [3] and in the test with NIH3T3 [4] was inactive.

For `COC(=O)c1[nH]c(=O)c2ccccc2c1-c1ccc[nH]1`, the molecule was called inactive with CRL-7250, in the test on HaCat [1], in the test with KB-3-1, with NIH3T3 [2], with HACAT [3] and in the test on NIH3T3 [4]. Besides, in the test with HEK293, the Potency was 20.6 µM (active).

Regarding `COc1c(O)cc2c(c1O)C(=O)O[C@H](C)[C@H]2O`, the molecule was called inactive with CRL-7250, with HaCat [1], in the test on NIH3T3 [2], with HACAT [3] and in the test on NIH3T3 [4]. The max response in the test on HEK293 is -6.03%; in the test on KB-3-1, 4.43%.

As to `NC[C@@H]1O[C@@H](O[C@@H]2[C@@H](O[C@@H]3O[C@H](CO)[C@@H](O)[C@H]3O)[C@H](O)[C@@H](N)C[C@H]2N)[C@@H](N)[C@H](O)[C@H]1O`, the outcome with CRL-7250, with HaCat [1], in the test on KB-3-1 and with NIH3T3 [2] was inactive. Also, the max response in the test with HEK293 was -4.01%. In addition, the outcome in the test with HACAT [3] and in the test with NIH3T3 [4] was “inactive [at 9.27 µM]” throughout.

Turning to `COc1ccc(S(=O)(=O)Nc2nc(-c3cccc([N+](=O)[O-])c3)cs2)cc1OC`, the max response in the test on CRL-7250 is -1.12%; in the test on HEK293, 2.2%; with KB-3-1, 6.48%. For the same molecule, the result in the test with HaCat [1], with NIH3T3 [2], in the test with HACAT [3] and with NIH3T3 [4] was inactive.

As for `CC(=O)OCC1=CCC2C(C)(C)CCCC2(C)C12CCC(C)(CC(=O)O)O2` (centres undefined), the max response in the test with CRL-7250 was -2.76%; in the test on HEK293, -0.588%; in the test with KB-3-1, 5.22%. The molecule was classed as inactive with HaCat [1], in the test on NIH3T3 [2], with HACAT [3] and in the test with NIH3T3 [4].

In the case of `CC(C)(O)C1CCC2(C)CCCC(C)(O)C2C1` (centres undefined), the results for the max response with CRL-7250, with HEK293 and with KB-3-1 were -27.4%, 2.93% and 8.99%, respectively. The result in the test on HaCat [1], with NIH3T3 [2], in the test on HACAT [3] and in the test on NIH3T3 [4] was inactive.

Turning to `COc1ccc(OC2OC(CO[C@@H]3O[C@@H](C)[C@H](O)[C@@H](O)[C@H]3O)C(O)C(O)C2O)cc1OC` (some centres undefined), the max response in the test with CRL-7250 was 3.33%; with HEK293, -0.0887%; in the test on KB-3-1, 5.53%. The call in the test with HaCat [1] and in the test with NIH3T3 [2] was inactive. The outcome in the test with HACAT [3] and in the test on NIH3T3 [4] was “inactive [at 17.4 µM]” throughout.

In the case of `CCC(C)C1NC(=O)C2CCCN2C(=O)C(CC(O)CO)OC(=O)CCNC(=O)C(C)N(C)C(=O)C(C(C)C)N(C)C1=O` (centres undefined) (cyclo([X13]PI[NMeV][NMeA][βAla]); configuration not given here), the max response is -8.24% in the test with CRL-7250, 2.6% with HEK293 and 9.21% in the test on KB-3-1. The molecule was called inactive in the test with HaCat [1] and with NIH3T3 [2]. For the same molecule, the outcome in the test with HACAT [3] and in the test on NIH3T3 [4] was “inactive [at 17.4 µM]” throughout.

For `CNc1nc(C)nc(N[C@H]2CCC[C@@H](C(=O)NCc3ccc(C#N)cc3C(F)(F)F)C2)n1`, the molecule was called inactive in the test on CRL-7250, with HaCat [1], in the test with NIH3T3 [2], in the test with HACAT [3] and in the test on NIH3T3 [4]. Moreover, the max response in the test on HEK293 is -15.3%; with KB-3-1 it was -5.41%.

Take `C[C@@]1(C(=O)O)CCC[C@@]2(C)C3=CC[C@H]4C[C@@]3(CC[C@H]12)CC4(O)CO` (some centres undefined): the max response in the test on CRL-7250 was -19%; in the test on HEK293, 4.94%. Also, the call in the test with HaCat [1], in the test with KB-3-1, in the test with NIH3T3 [2], in the test on HACAT [3] and in the test with NIH3T3 [4] was inactive.

With `C/C=C(\C)C(=O)OC1CC2C(CC=C3CC(OC4CC(OC)C(OC5CC(OC)C(OC6CC(OC)C(OC7CC(OC)C(OC8CC(OC)C(OC9OC(CO)C(O)C(O)C9O)C(C)O8)C(C)O7)C(C)O6)C(C)O5)C(C)O4)CCC32C)C2(O)CCC(C(C)=O)C12C` (centres undefined), the molecule was classed as inactive in the test on CRL-7250, with HaCat [1] and in the test with NIH3T3 [2]. In addition, the max response in the test on HEK293 is -12.4%; with KB-3-1, 8.92%. The outcome with HACAT [3] and in the test on NIH3T3 [4] was “inactive [at 9.27 µM]” in each case.

On to `C/C=C/C=C/C(=O)OC1CC/C=C/C(O)C(O)C(CCC)OC1=O` (centres undefined), for which the max response in the test with CRL-7250 was -18.3%; in the test on HEK293, 4.94%; with KB-3-1 it was 4.6%. The molecule was classed as inactive in the test on HaCat [1], with NIH3T3 [2], with HACAT [3] and with NIH3T3 [4].

The record behind these values is PubChem BioAssay (NCATS).
